Results published in the supplement of paper PMC10849652.
Of roughly 7,900 targets only a part is listed; those with a hit were picked by preference. About 0.6% of all pairs of compound and target were hits.

How the values were obtained:
Test in all cases: log2 fold change, soluble protein after heating vs DMSO (PISA); higher = thermal stabilisation; K562 cells, 10 uM, 30 min; active = over 0.2 and 3.5 SD of the protein, either way, in both replicates (recomputed)
[1] = compound: CC[C@@H]1C(=O)N(C)c2cnc(Nc3ccc(C(=O)NC4CCN(C)CC4)cc3OC)nc2N1C1CCCC1
Method in brief: (§1)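 K562 cells at 2×10^6 cells/mL were treated with 10 μM compound for 30 min. Aliquots were heated for 3 min across 48°C-58°C, pooled, and extracted in PBS with 0.5% NP-40 at 4°C; soluble protein was the supernatant after 21,000xg for 90 min. Soluble protein was quantified by TMTpro 16plex LC-MS/MS with channel sums equalised, and reported as log2 fold change in thermal stability against DMSO controls, with values from duplicates.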

volasertib = compound: CC[C@@H]1C(=O)N(C)c2cnc(Nc3ccc(C(=O)N[C@H]4CC[C@H](N5CCN(CC6CC6)CC5)CC4)cc3OC)nc2N1C(C)C [volasertib]
Method in brief: as §1

[2] = compound: CC[C@H](C)N1C=C(C2=C(C=C(C=C21)C3=CN=C(C=C3)N4CCNCC4)C(=O)NCC5=C(C=C(NC5=O)C)C)C
Method in brief: as §1

epoxomicin = compound: CC[C@H](C)[C@@H](C(=O)N[C@@H]([C@@H](C)O)C(=O)N[C@@H](CC(C)C)C(=O)[C@]1(CO1)C)NC(=O)[C@H]([C@@H](C)CC)N(C)C(=O)C [epoxomicin]
Method in brief: as §1

[3] = compound: CCn1c(C(=O)N(C2CC2)C2CC2)cc2c3c(ncn3C)c(Nc3cc(C)n(C)n3)nc21
Method in brief: as §1

[4] = compound: CCn1cc(-c2ccnc3[nH]c(-c4cccc(CN(C)C)c4)cc23)c(-c2ccc(NC(=O)N(C)C)cc2)n1
Method in brief: as §1

[5] = compound: CN(C)CC(=O)Nc1ccc2[nH]c(=O)c3ccccc3c2c1
Method in brief: as §1

rosiglitazone = compound: CN(CCOC1=CC=C(C=C1)C[C@H]2C(=O)NC(=O)S2)C3=CC=CC=N3 (racemic) [rosiglitazone]
Method in brief: as §1

[6] = compound: CN1C2=C(C3=C1C(=O)N(N=C3)CC4=CC(=CC=C4)N)SC(=C2)S(=O)C
Method in brief: as §1

[7] = compound: CN1CCC(CNc2ccc3ncc(-c4cccc(OC(F)(F)F)c4)n3n2)CC1
Method in brief: as §1

saracatinib = compound: CN1CCN(CCOc2cc(OC3CCOCC3)c3c(Nc4c(Cl)ccc5c4OCO5)ncnc3c2)CC1 [saracatinib]
Method in brief: as §1

sotrastaurin = compound: CN1CCN(c2nc(C3=C(c4c[nH]c5ccccc45)C(=O)NC3=O)c3ccccc3n2)CC1 [sotrastaurin]
Method in brief: as §1

alvocidib = compound: CN1CC[C@H](c2c(O)cc(O)c3c(=O)cc(-c4ccccc4Cl)oc23)[C@H](O)C1 [alvocidib]
Method in brief: as §1

Tubastatin A = compound: CN1CCc2c(c3ccccc3n2Cc2ccc(C(=O)NO)cc2)C1 [Tubastatin A]
Method in brief: as §1

[8] = compound: CNC(=O)C1=CC=CC=C1NC2=NC(=NC=C2Cl)NC3=C(C=C(C=C3)N4CCOCC4)OC
Method in brief: as §1

defactinib = compound: CNC(=O)c1ccc(Nc2ncc(C(F)(F)F)c(NCc3nccnc3N(C)S(C)(=O)=O)n2)cc1 [defactinib]
Method in brief: as §1

rucaparib = compound: CNCc1ccc(-c2[nH]c3cc(F)cc4c3c2CCNC4=O)cc1 [rucaparib]
Method in brief: as §1

[9] = compound: CNc1nc(-c2ccc3c(N)n[nH]c3c2)cc(N2C[C@@H](C(=O)NC3CCCCC3)CC[C@H]2C)n1
Method in brief: as §1

encorafenib = compound: COC(=O)N[C@@H](C)CNc1nccc(-c2cn(C(C)C)nc2-c2cc(Cl)cc(NS(C)(=O)=O)c2F)n1 [encorafenib]
Method in brief: as §1

[10] = compound: COC(=O)[C@H](CCSC)NC(=O)C1=C(C=C(C=C1)NC[C@H](CS)N)C2=CC=CC=C2
Method in brief: as §1

Measured: log2 fold change

PACS1 (UniProt Q6VY07)
Chain of UniProt Q6VY07 (Q6VY07 whole entry, looked up): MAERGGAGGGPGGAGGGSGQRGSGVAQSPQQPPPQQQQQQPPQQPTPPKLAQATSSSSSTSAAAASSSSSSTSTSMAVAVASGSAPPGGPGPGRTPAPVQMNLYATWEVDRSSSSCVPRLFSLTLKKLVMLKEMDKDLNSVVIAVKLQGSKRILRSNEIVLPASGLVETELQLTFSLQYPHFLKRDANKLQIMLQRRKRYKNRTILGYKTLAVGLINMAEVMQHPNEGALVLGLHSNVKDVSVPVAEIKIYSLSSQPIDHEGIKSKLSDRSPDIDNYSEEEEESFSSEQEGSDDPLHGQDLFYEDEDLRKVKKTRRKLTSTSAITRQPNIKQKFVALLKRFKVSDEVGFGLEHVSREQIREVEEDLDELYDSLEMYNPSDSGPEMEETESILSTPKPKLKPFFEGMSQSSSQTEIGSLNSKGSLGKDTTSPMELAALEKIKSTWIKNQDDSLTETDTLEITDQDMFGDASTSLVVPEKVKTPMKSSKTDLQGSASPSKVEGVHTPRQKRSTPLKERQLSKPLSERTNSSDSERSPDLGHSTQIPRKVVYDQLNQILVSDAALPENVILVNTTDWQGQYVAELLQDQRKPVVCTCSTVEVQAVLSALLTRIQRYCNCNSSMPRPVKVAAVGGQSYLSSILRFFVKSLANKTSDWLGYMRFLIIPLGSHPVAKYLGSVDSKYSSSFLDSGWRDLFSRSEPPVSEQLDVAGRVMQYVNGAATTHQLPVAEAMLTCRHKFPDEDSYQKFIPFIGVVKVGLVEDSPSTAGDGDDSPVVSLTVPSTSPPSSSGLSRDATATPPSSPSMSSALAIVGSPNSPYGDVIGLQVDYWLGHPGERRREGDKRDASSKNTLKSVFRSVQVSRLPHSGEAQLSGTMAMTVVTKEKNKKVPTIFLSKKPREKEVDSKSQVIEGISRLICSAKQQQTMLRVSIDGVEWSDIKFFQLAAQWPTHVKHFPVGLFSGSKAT
inactive: [1] 0 | volasertib -0.03 | [2] 0.208 | epoxomicin -0.045 | [3] -0.025 | [4] -0.006 | [5] 0.006 | rosiglitazone 0.039 | [6] 0.029 | [7] 0.014 | saracatinib -0.018 | sotrastaurin -0.043 | alvocidib 0.002 | Tubastatin A 0.038 | [8] -0.076 | defactinib -0.045 | rucaparib 0.022 | [9] 0.037 | encorafenib -0.01 | [10] -0.018

NDUFA9 (UniProt Q16795)
Chain of UniProt Q16795 (Q16795 whole entry, looked up): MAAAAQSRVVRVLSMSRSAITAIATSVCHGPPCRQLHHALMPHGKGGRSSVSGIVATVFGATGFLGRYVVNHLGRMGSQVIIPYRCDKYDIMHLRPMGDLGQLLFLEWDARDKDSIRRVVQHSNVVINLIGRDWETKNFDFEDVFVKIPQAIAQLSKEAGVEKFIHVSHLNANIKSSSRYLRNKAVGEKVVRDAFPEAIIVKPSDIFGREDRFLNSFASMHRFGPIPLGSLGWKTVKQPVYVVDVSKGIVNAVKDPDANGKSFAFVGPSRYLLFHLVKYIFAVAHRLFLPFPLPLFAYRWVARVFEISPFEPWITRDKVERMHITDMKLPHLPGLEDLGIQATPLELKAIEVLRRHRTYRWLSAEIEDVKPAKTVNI
inactive: [1] -0.082 | [2] 0.073 | epoxomicin 0.03 | [3] -0.029 | [4] -0.053 | [5] 0.035 | rosiglitazone 0.064 | [6] -0.017 | saracatinib -0.003 | sotrastaurin -0.008 | alvocidib -0.022 | Tubastatin A -0.013 | [8] -0.034 | defactinib -0.011 | rucaparib -0.038 | [9] 0.036 | encorafenib 0.048 | [10] -0.004
active: volasertib -0.26 | [7] -0.367

NARS2 (UniProt Q96I59)
Chain of UniProt Q96I59 (Q96I59 whole entry, looked up): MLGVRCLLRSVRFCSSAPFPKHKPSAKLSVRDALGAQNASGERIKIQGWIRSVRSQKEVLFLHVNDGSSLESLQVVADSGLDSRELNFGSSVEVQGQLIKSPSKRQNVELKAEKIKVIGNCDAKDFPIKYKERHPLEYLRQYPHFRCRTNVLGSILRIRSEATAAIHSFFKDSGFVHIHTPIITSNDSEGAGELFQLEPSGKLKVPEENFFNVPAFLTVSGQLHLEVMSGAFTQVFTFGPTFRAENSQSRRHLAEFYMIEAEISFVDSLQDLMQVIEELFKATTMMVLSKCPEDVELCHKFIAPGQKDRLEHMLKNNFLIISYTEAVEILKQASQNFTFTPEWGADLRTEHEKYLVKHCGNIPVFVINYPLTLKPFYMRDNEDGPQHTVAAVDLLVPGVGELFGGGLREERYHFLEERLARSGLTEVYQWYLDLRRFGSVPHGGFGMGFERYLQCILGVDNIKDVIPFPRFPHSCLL
inactive: [1] -0.021 | volasertib -0.043 | [2] 0.045 | epoxomicin 0.048 | [3] 0.034 | [4] -0.055 | [5] 0.001 | rosiglitazone 0.026 | [6] -0.034 | [7] -0.182 | saracatinib -0.004 | sotrastaurin 0.03 | alvocidib -0.039 | Tubastatin A -0.127 | [8] -0.056 | defactinib 0.001 | rucaparib -0.021 | [9] -0.006 | encorafenib 0.008 | [10] -0.008

NME1 isoform 2 (UniProt P15531)
Chain of UniProt P15531 (P15531 whole entry, looked up): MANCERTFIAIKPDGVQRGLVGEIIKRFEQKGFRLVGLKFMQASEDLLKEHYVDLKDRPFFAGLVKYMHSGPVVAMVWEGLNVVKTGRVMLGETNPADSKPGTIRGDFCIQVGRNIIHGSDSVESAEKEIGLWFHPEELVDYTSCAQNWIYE
inactive: [1] 0.061 | volasertib 0.046 | [2] 0.03 | epoxomicin -0.01 | [3] -0.087 | [4] -0.134 | [5] -0.028 | rosiglitazone 0.024 | [6] -0.184 | [7] -0.039 | saracatinib -0.156 | sotrastaurin 0.049 | alvocidib -0.103 | Tubastatin A -0.024 | [8] -0.087 | defactinib -0.01 | rucaparib 0.035 | [9] 0.069 | encorafenib -0.032 | [10] 0.041

NCAPD2 (UniProt Q15021)
Chain of UniProt Q15021 (Q15021 whole entry, looked up): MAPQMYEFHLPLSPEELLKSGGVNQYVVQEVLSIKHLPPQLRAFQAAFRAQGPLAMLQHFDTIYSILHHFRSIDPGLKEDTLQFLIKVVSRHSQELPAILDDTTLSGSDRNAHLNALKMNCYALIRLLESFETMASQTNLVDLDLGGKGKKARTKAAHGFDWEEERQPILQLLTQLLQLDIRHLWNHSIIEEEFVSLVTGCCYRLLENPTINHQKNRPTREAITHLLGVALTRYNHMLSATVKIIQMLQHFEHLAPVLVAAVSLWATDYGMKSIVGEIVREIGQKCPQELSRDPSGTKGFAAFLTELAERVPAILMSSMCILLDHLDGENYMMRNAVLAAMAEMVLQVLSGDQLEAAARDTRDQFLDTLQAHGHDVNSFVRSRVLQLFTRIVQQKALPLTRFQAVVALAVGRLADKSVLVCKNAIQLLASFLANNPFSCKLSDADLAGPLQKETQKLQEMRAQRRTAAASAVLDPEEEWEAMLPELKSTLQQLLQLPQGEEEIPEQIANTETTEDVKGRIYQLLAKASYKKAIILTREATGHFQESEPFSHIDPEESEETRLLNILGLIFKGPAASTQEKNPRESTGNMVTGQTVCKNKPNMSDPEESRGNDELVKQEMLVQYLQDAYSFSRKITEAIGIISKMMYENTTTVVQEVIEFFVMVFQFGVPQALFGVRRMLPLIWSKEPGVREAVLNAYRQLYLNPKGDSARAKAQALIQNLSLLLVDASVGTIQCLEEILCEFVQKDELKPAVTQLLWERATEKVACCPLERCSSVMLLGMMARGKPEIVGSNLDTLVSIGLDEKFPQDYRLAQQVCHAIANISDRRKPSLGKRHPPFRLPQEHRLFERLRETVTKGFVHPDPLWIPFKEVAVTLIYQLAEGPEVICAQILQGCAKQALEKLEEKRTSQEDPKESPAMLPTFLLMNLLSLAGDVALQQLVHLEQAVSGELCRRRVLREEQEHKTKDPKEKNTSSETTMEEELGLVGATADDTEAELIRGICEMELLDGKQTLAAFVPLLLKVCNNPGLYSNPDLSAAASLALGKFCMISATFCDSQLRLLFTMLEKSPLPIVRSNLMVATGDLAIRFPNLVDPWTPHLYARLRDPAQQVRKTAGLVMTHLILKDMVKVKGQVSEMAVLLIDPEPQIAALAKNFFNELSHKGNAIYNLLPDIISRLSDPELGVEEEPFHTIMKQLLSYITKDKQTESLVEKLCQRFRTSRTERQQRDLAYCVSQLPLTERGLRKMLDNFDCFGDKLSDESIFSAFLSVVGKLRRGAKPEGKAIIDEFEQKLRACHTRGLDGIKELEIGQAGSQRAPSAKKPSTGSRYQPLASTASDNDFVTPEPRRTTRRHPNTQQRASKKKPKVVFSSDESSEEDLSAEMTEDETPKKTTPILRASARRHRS
inactive: [1] -0.131 | [2] 0.081 | epoxomicin 0.019 | [3] -0.085 | [4] 0 | [5] 0.075 | rosiglitazone 0.023 | [6] 0.044 | [7] -0.098 | saracatinib -0.052 | sotrastaurin -0.145 | alvocidib -0.029 | Tubastatin A 0.012 | [8] 0.111 | defactinib -0.052 | rucaparib 0.142 | [9] 0.008 | encorafenib 0.11 | [10] -0.025
active: volasertib -0.486

NDUFA7 (UniProt O95182)
Chain of UniProt O95182 (O95182 whole entry, looked up): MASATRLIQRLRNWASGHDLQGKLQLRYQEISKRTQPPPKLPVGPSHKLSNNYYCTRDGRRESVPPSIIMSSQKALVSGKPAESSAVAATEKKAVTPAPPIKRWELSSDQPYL
active: [7] -0.324
inactive: [1] -0.19 | volasertib -0.109 | [2] -0.023 | epoxomicin 0.052 | [3] 0 | [4] 0.011 | [5] 0.01 | rosiglitazone -0.02 | [6] 0.027 | saracatinib -0.037 | sotrastaurin 0.047 | alvocidib -0.01 | Tubastatin A -0.148 | [8] -0.042 | defactinib 0 | rucaparib 0.046 | [9] -0.031 | encorafenib -0.042 | [10] -0.008

NOSIP (UniProt Q9Y314)
Chain of UniProt Q9Y314 (Q9Y314 whole entry, looked up): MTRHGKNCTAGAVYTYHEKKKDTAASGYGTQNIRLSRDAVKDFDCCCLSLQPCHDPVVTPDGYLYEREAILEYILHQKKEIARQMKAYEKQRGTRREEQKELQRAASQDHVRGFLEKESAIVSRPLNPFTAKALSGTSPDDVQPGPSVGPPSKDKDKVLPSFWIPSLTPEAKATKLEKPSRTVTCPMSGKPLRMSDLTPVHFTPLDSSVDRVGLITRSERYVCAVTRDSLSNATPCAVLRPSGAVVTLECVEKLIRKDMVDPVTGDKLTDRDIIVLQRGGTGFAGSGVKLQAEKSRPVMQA
inactive: [1] -0.373 | [2] 0.151 | epoxomicin 0.104 | [3] -0.129 | [4] -0.017 | [5] 0.196 | rosiglitazone 0.052 | [6] 0.109 | [7] 0.097 | saracatinib -0.045 | sotrastaurin -0.28 | alvocidib -0.098 | Tubastatin A 0.199 | [8] 0.05 | defactinib -0.199 | rucaparib 0.003 | [9] -0.106 | encorafenib 0.181 | [10] -0.182
active: volasertib -1.06

NCL (UniProt P19338)
inactive: [1] 0.167 | volasertib 0.173 | [2] -0.011 | epoxomicin -0.427 | [3] 0.022 | [4] 0.336 | [5] -0.06 | rosiglitazone -0.194 | [6] 0.393 | [7] 0.293 | saracatinib -0.111 | sotrastaurin 0.013 | alvocidib 0.277 | Tubastatin A 0.148 | [8] -0.001 | defactinib 0.354 | rucaparib 0.387 | [9] 0.137 | encorafenib 0.257 | [10] -0.01

NIBAN1 (UniProt Q9BZQ8)
active: volasertib -0.428
inactive: [1] -0.16 | [2] 0.073 | epoxomicin 0.066 | [3] -0.039 | [4] -0.085 | [5] 0.022 | rosiglitazone 0.055 | [6] 0.04 | [7] -0.208 | saracatinib -0.051 | sotrastaurin -0.086 | alvocidib -0.037 | Tubastatin A 0.004 | [8] -0.013 | defactinib -0.111 | rucaparib 0.08 | [9] 0.013 | encorafenib 0.144 | [10] -0.017

NDUFB7 (UniProt P17568)
Chain of UniProt P17568 (P17568 whole entry, looked up): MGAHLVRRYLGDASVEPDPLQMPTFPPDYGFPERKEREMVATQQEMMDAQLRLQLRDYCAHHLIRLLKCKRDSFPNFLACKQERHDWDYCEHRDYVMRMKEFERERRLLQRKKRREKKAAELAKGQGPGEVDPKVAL
inactive: [1] -0.053 | volasertib -0.004 | [2] -0.072 | epoxomicin -0.066 | [3] -0.129 | [4] -0.099 | [5] -0.036 | rosiglitazone 0.058 | [6] -0.058 | [7] 0.094 | saracatinib 0.046 | sotrastaurin -0.014 | alvocidib -0.016 | Tubastatin A 0.016 | [8] 0.021 | defactinib -0.015 | rucaparib -0.021 | [9] -0.011 | encorafenib -0.032 | [10] 0.029

NISCH (UniProt Q9Y2I1)
active: volasertib -0.487 | [7] -0.518
inactive: [1] -0.349 | [2] 0.025 | epoxomicin 0.05 | [3] -0.252 | [4] -0.121 | [5] 0.02 | rosiglitazone 0.103 | [6] 0.086 | saracatinib -0.037 | sotrastaurin -0.066 | alvocidib -0.054 | Tubastatin A -0.022 | [8] -0.141 | defactinib -0.128 | rucaparib -0.041 | [9] -0.072 | encorafenib 0.093 | [10] -0.12

NUDT1 (UniProt P36639)
inactive: [2] -0.012 | epoxomicin -0.039 | [3] -0.113 | [4] -0.19 | [5] 0.06 | rosiglitazone 0.054 | [6] -0.088 | [7] 0.157 | saracatinib 0.068 | sotrastaurin 0.043 | alvocidib -0.038 | Tubastatin A 0.193 | [8] 0.05 | defactinib 0.019 | rucaparib 0.416 | [9] 0.196 | encorafenib -0.03 | [10] -0.074
active: [1] 0.971 | volasertib 1.35

MRPL47 (UniProt Q9HD33)
inactive: [1] 0.094 | volasertib -0.038 | [2] 0.044 | epoxomicin 0.061 | [3] -0.021 | [4] 0.235 | [5] -0.036 | rosiglitazone -0.027 | [6] 0.071 | [7] -0.325 | saracatinib -0.168 | sotrastaurin -0.024 | alvocidib 0.113 | Tubastatin A 0.081 | [8] -0.028 | defactinib 0.151 | rucaparib -0.122 | [9] 0.17 | encorafenib 0.063 | [10] -0.022

MSH6 (UniProt P52701)
inactive: [1] -0.306 | [2] 0.227 | epoxomicin 0.097 | [3] -0.127 | [4] -0.089 | [5] 0.172 | rosiglitazone 0.179 | [6] -0.044 | [7] -0.261 | saracatinib -0.142 | sotrastaurin -0.278 | alvocidib -0.255 | Tubastatin A 0.127 | [8] -0.049 | defactinib -0.379 | rucaparib -0.014 | [9] 0.102 | encorafenib 0.141 | [10] -0.098
active: volasertib -0.683

PAK1 isoform 2 (UniProt Q13153)
Chain of UniProt Q13153 (Q13153 whole entry, looked up): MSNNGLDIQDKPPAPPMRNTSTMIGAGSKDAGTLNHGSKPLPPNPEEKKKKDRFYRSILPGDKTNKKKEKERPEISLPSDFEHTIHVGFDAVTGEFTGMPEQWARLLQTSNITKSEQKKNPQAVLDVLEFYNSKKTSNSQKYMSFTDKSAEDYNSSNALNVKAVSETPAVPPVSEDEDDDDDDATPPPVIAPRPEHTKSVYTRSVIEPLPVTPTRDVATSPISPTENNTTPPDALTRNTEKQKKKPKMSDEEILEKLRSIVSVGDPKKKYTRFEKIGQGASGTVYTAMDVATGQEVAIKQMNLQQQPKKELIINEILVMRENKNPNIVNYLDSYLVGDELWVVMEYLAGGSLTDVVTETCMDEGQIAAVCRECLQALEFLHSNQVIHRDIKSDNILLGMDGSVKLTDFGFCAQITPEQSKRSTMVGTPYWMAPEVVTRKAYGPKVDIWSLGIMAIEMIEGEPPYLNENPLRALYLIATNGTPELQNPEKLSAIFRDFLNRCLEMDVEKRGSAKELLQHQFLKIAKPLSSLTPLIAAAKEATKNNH
inactive: [1] 0.032 | volasertib -0.022 | [2] -0.024 | epoxomicin 0.046 | [3] 0.043 | [4] -0.122 | [5] 0.064 | rosiglitazone 0.016 | [6] -0.062 | [7] -0.031 | saracatinib 0.074 | sotrastaurin -0.015 | alvocidib -0.026 | Tubastatin A -0.098 | [8] 0.009 | defactinib 0.039 | rucaparib -0.082 | [9] -0.009 | encorafenib 0.033 | [10] 0.048

NUDT16 (UniProt Q96DE0)
Chain of UniProt Q96DE0 (Q96DE0 whole entry, looked up): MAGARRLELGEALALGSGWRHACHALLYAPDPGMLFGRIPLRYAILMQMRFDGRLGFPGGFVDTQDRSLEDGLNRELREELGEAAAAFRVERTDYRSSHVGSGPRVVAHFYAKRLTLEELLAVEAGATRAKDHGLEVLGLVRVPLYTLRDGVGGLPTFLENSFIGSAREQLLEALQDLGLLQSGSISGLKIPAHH
inactive: [1] 0.038 | volasertib 0.033 | [2] -0.059 | epoxomicin 0.009 | [3] -0.019 | [4] -0.073 | [5] -0.011 | rosiglitazone -0.048 | [6] -0.069 | [7] -0.035 | saracatinib 0.063 | sotrastaurin -0.031 | alvocidib -0.075 | Tubastatin A 0.009 | [8] -0.057 | defactinib -0.024 | rucaparib 0.009 | [9] -0.004 | encorafenib -0.017 | [10] -0.05
